# AmpC inh detg: qHTS Inhibitors of AmpC Beta-Lactamase (assay with detergent) | P00811 | AmpC hydrolysis of nitrocefin, absorbance 480 nm, 0.01% Triton | Potency, µM (top dose mostly 114 µM), for the others: at the top dose activity change, negative = inhibition, hits mostly inhibitors | AID 485294, 2010 | actives 0.041% (n = 370,000);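 also: 0% = no-compound wells and -100% = no-enzyme wells; nearly all actives have a fitted effect of over 25% in size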
# Target sequence (P00811 whole entry, looked up): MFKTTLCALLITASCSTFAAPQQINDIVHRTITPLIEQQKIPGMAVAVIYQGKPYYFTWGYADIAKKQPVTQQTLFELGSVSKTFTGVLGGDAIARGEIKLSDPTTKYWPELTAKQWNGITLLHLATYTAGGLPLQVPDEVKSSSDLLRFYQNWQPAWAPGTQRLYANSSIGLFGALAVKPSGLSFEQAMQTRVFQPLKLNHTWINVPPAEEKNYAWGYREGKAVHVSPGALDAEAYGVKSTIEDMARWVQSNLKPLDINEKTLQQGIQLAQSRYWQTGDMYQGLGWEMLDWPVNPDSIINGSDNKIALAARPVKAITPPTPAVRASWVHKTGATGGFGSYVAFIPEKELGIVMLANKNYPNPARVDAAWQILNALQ
#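 20 mM phosphate pH 7.0 + 0.01% (detergent screen) or 0.0001% Triton X-100; 5.3 nM AmpC reagent; cpd preinc 15 min RT; nitrocefin (800 uM stock) to start; A480 q20 s × 4 min; Activity was normalised to no-enzyme and no-compound control wells.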
# AmpC no deterg: qHTS Inhibitors of AmpC Beta-Lactamase (assay without detergent). P00811. actives 0.52% (n = 330,000). Potency, µM (titrated, usually from 57.1 µM), for inactives: top-dose activity change, negative = inhibition, hits mostly inhibitors. AmpC nitrocefin hydrolysis, absorbance 480 nm, 0.0001% Triton;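 also: plate controls were no compound for no effect and no enzyme for full effect; nearly all actives have a fitted effect of over 20% in size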
#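 AmpC (5.3 nM in the dispensed reagent) in 20 mM phosphate pH 7.0 with 0.01% (detergent screen) or 0.0001% Triton X-100 was preincubated with compounds for 15 min at room temperature. Nitrocefin was then added from an 800 uM solution, and hydrolysis was followed at 480 nm.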
# Active calls of the source: *; ? = inconclusive; / = not tested or not shown; [ ] = another dose, or the depositor's remark. The sample as a whole holds a higher share of hits than the screen did. Calls follow the shape of the dose curve; as a rule, active = well fitted curve in the direction sought with a large enough effect; inconclusive = small, poorly fitted or top-dose-only effect, or another doubt; inactive = no such curve, though single readings can be large; an effect the other way counts as inactive or inconclusive. Potency is read from the fitted curve at half-maximal effect.
SMILES,AmpC inh detg,AmpC no deterg
C=CCN1C(=O)S/C(=C/c2ccc(Sc3nc4ccccc4[nH]3)o2)C1=O,-9%,-32%
CCOc1ccccc1CNC(=O)CN1C(=O)CCCc2ccccc21,17%,/
COc1cc2c(cc1NC(=O)CSc1nc3ccccc3[nH]1)oc1ccccc12,-1%,7.9µM*
Cc1ccc(C2CC(=O)C=C(O)C2)cc1 (stereo not given),-14%,14µM*
O=C(Nc1ccc(-c2cn3ccsc3n2)cc1)C1COc2ccccc2O1 (stereo not given),?,16µM*
Cc1nc2c3ccccc3nc(NNC(=O)CCC(=O)N3CCN(c4cc(Cl)ccc4C)CC3)n2n1,-10%,/
O=C(CSc1nc2c([nH]c3ccccc32)c(=O)n1-c1ccccc1)N1CCc2ccccc21,-7%,/
O=C(NCCn1cc(SCc2ccc(C(F)(F)F)cc2)c2ccccc21)c1cccs1,6%,/
Cc1cccc(CNC(=O)Cn2ccc3cc(S(=O)(=O)N4CCC(C)CC4)ccc32)c1,17%,/
CCN(CC)S(=O)(=O)c1ccc(O)c(NC(=O)c2ccc(N3CCOCC3)c([N+](=O)[O-])c2)c1,1%,20µM*
C#CCn1c(=NC(=O)c2ccc(Br)s2)sc2cccc(OC)c21,?,1.4µM*
CCn1cc(C(=O)NCc2ccccc2)c(=O)c2cc(S(=O)(=O)N3CCOCC3)ccc21,2%,/
COc1cc(C2SCC(=O)N2CCCN(C)C)cc(OC)c1OC (stereo not given),-5%,0%
O=C(c1cc2ccccc2oc1=O)N1CCN(c2ccc(N3CCOCC3)nn2)CC1,?,0.14µM*
N#CC1=C(N)Oc2cc(N)ccc2C1c1ccc(F)cc1 (stereo not given),-11%,-34%
COc1ccc(-c2nc(C)ncc2N=Nc2ccccc2)cc1,-9%,61%
Cc1ccc2nc(N(Cc3cccnc3)C(=O)c3ccco3)sc2c1,0%,/
COC(=O)c1ccc(Cl)cc1NC(=O)N1CC=C(c2c[nH]c3ccccc23)CC1,-6%,/
Cc1c(C#N)c(N)nc(Cl)c1C#N,1%,3%
O=C(Nc1ccc2nc(SCC(=O)N3CCc4ccccc43)sc2c1)c1ccccc1,18%,/
CCc1cccc(C)c1NC(=O)c1cc(S(=O)(=O)N(Cc2ccc(C(=O)OC)cc2)Cc2ccc(OC)c(OC)c2)ccc1F,4%,/
O=C(O)/C=C/c1ccc([N+](=O)[O-])o1,-2%,-14%
O=C(CCN1C(=O)/C(=C/c2cccs2)SC1=S)Nc1ccc(O)cc1,-15%,?
COc1ccc(S(=O)(=O)N2CCCC2CNC(=O)C(=O)NCc2ccccc2Cl)cc1 (stereo not given),-18%,28µM*
CC(=O)c1cccc(NC(=O)C2=CC(c3ccc4c(c3)OCO4)=NS(=O)(=O)N2C)c1,-5%,10µM*
SMILES,AmpC inh detg,AmpC no deterg
CC(=O)c1c(C)[nH]c(-c2ccccc2)nc1=S,11%,-18%
COc1ccc(C(=O)NC(=S)Nc2ccc([N+](=O)[O-])cc2C)cc1OC,2%,?
Cc1cc(S(=O)(=O)ON2C(=O)c3ccccc3C2=O)ccc1F,45µM*,-25%
CCOc1ccc(-c2nonc2NC(=O)c2oc3c(C)c(C)ccc3c2C)cc1OCC,-2%,/
Cc1ccc(NC(=O)CSc2nc(O)cc(=O)n2C)cc1,?,-33%
O=C(Nc1ccc(Cl)cc1)C1C2CCC3C(CCC21)C3(Cl)Cl (stereo not given),-8%,-49%
CC1=NN(c2ccc(C(=O)O)cc2)C(=O)/C1=C/c1ccc(-c2ccccc2F)o1,1%,-1%
CN(C)C(=Nc1ccccc1)P(=S)(N(C)C)N(C)C,3%,16%
CCOc1ccc(NC(=O)Cn2nc(SC)c(S(=O)(=O)c3ccccc3)c2N)cc1,0%,/
CCOC(=O)Cn1c(=O)oc2cc(S(=O)(=O)NCCc3ccc(C)cc3)ccc21,?,10µM*
O=C(Cn1nc(Cc2cccnc2)c2ccccc2c1=O)Nc1ccc2c(c1)OCO2,4%,10µM*
CCCCOc1ccc(C2c3c(-c4ccccc4O)n[nH]c3C(=O)N2Cc2ccncc2)cc1OC (stereo not given),-6%,/
COC(=O)c1c(NC(=O)CS(=O)(=O)c2ccc(C)cc2)sc2c1CCCCC2,-4%,/
CCn1c(SCC(=O)NCc2ccc(F)cc2)nc2c(c1=O)SC(C)C2 (stereo not given),-8%,-13%
Cc1cc(=O)[nH]c(SCC(=O)Nc2ccc(C(=O)O)cc2)n1,-2%,-3%
Cc1cc(N2C(=O)CC(N3CCN(c4ccc(C(=O)c5cccs5)cc4)CC3)C2=O)no1 (stereo not given),0%,0.5µM*
N#C/C(=C/c1ccc(-c2ccc(Br)cc2)o1)C(=O)NC1CCCCC1,-12%,-24%
CSc1ncc(C(=O)NCc2ccc(Cl)cc2)c(C(F)(F)F)n1,11%,/
Cc1cccc(-c2ccc3ncnc(N(C)Cc4ccco4)c3c2)c1,-3%,-1%
CC(C)CC(=O)NC(=S)Nc1cccc(NC(=O)c2ccccc2Cl)c1,-1%,-39%
COC(=O)C(CC(=O)c1ccc(Cl)cc1)c1ccc(C(C)C)cc1 (stereo not given),1%,0.25µM*
CCCOC(=O)c1ccc(NC(=O)Cn2nnc3sc4c(c3c2=O)CCC(C(C)(C)C)C4)cc1 (stereo not given),8%,/
c1cc2c(cc1C1CCCN1)OCCCO2 (stereo not given),-2%,0.22µM*
CCn1cc2nc(SCC(=O)Nc3cc(OC)cc(OC)c3)n(Cc3ccc(Cl)cc3)c(=O)c2n1,26%,/
CCCCn1c(CNC(=O)CCC)nc2ccccc21,-12%,7.1µM*
SMILES,AmpC inh detg,AmpC no deterg
COc1ccc(-n2ccc(=O)c(C(=O)Nc3ccc(S(=O)(=O)Nc4nccs4)cc3)n2)cc1,50µM*,-30%
CCc1ccc(NC(=O)CSc2nnc(Cc3cccn3C)n2-c2ccc(F)cc2)cc1,-17%,13µM*
Nc1nc(SCc2ccccc2Cl)nc2nc3c(cc12)CCCC3,-1%,-28%
CC(C)Oc1ccc(CNC(=O)c2ccc(CS(=O)c3cccc(Cl)c3)o2)cc1 (stereo not given),-5%,/
Cc1ccc(NCC(=O)c2ccccc2)cc1Cl,-4%,0.32µM*
Cc1ccc(C(=O)CNc2ccc(C)c(Cl)c2)cc1,-19%,-20%
Cc1ccc(CSc2sc(C(=O)c3ccccc3)c(N)c2C#N)cc1,0%,10µM*
CCOC(=O)Cn1c(=O)oc2cc(S(=O)(=O)N3CCC(C(=O)OCC)CC3)ccc21,0%,/
CCOc1ccc(NC(=O)c2cc3c(C)nc4ccccc4c3o2)cc1,?,5µM*
N#C/C(=C\c1ccc(-c2ccc(Br)cc2)o1)C(=O)NCCc1c[nH]c2ccccc12,-14%,8.9µM*
O=C(NC(=S)N1CCN(c2ccc(C(F)(F)F)cc2[N+](=O)[O-])CC1)c1cccs1,-1%,14µM*
CC(=O)C1=C(C)OC(N)=C(C#N)C1c1cc2cc(C)c(C)cc2nc1Cl (stereo not given),1%,0.32µM*
Cc1nc2ccc(S(=O)(=O)N(CC(=O)Nc3cccc(Cl)c3)Cc3ccccc3)cc2s1,0%,/
Nc1nc(SCc2ccc(Cl)cc2Cl)nc2nc3c(cc12)CCCC3,-4%,16µM*
CCOC(=O)C1CCCN(c2ncnc3c2cnn3-c2ccc(C)c(Cl)c2)C1 (stereo not given),-2%,/

# Bioassay records deposited in PubChem BioAssay by National Center for Advancing Translational Sciences (NCATS).
